KB-V1 cytotox – KB-V1 MDR subline cytotoxicity | KB-V1 MDR cells viability, CellTiter-Glo, 72 h | Potency, µM (highest dose often 46.1 µM), hits mostly cytotoxic | 400,000 tested, 3.4% active | AID 1347076; note: nearly all actives have a fitted effect of over 60% in size
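Cytotoxicity toward P-gp-expressing KB-V1 cells was determined as loss of CellTiter-Glo luminescence after 72 h at 37 degrees C. Compounds were tested in quantitative HTS format across a concentration range, with curves fitted to normalized data.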
ATXN2 expr inh – ATXN2 expression inhibition; HEK-293 ATXN2-luciferase reporter, luminescence, 24 h; Potency, µM (series often up to 57 µM), hits mostly inhibitors; 360,000 tested, 0.72% active; AID 1745845; note: nearly all actives have a fitted effect of over 55% in size
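qHTS (up to 57 uM final) was run with 24 h compound exposure of reporter cells at 37 °C. Each well was multiplexed: SteadyGlo luminescence measured ATXN2-luciferase expression after a fluorogenic Gly-Phe-AFC viability readout (25 uM final).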
KB-3-1 cytotox – KB-3-1 parental cell cytotoxicity. 400,000 tested, 1.4% active. KB-3-1 viability, CellTiter-Glo ATP luminescence, 72 h. Potency, µM (doses to about 46.1 µM), hits mostly cytotoxic; note: nearly all actives have a fitted effect of over 60% in size
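KB-3-1 cells, DMEM (no phenol red) + 10% FBS; compound by pin transfer, 72 h, 37 °C. Readout: CellTiter-Glo luminescence after 10 min. Data normalized, curve-fitted.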
S2 tox – reduces viability in counter-screen for ATXN expression inhibitors | S2 cells (HEK-293 line with an ATXN2-luciferase reporter) viability, CellTiter-Fluor protease fluorescence, 24 h | Potency, µM (series often up to 56.7 µM), actives largely listed as cytotoxic | 400,000 tested, 0.49% active; note: nearly all actives have a fitted effect of over 40% in size
TGFb SMAD3 inh – blocks TGF-b signaling | HepG2 CAGA-GFP TGF-b/SMAD3 reporter, GFP fluorescence, 18 h; TGF-beta stimulated, 500 pg/mL final | Potency, µM (titrated, usually from 46.1 µM), hits mostly inhibitors | 410,000 tested, 1.2% active; note: nearly all actives have a fitted effect of over 65% in size
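HEPG2 CAGA-GFP cells (1000/well, DMEM with 1% FBS) were pre-incubated 2 h at 37 degrees C, given compound by pin tool, then stimulated with TGF-beta at 500 pg/mL final for 18 h before per-cell GFP fluorescence imaging.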
HepG2 tox – kills HepG2 cells in TGF-b inhibitor counter-screen; AID 588856; HepG2 CAGA-GFP viability, ATP luminescence, 18 h; Potency, µM (series often up to 46.1 µM), usual class: cytotoxic; 410,000 tested, 0.76% active
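HepG2 CAGA-GFP cells (1000/well, DMEM with 1% FBS) received compound, then TGF-beta at 500 pg/mL final, and were incubated 18 hours at 37 degrees C. Viability was read by CellTiter-Glo luminescence. Media-only wells were set as complete cell-killing and DMSO as no toxicity.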
Of the large screens only hits and unclear results are named; the others gave an inactive call. This is a sample that favours compounds with a hit; in the whole collection about 5.9% have one here. Calls come from the whole dose curve; as a rule, active = well fitted curve in the direction sought with a large enough effect; inconclusive = small, poorly fitted or top-dose-only effect, or another doubt; inactive = no such curve, though single readings can be large; an effect the other way counts as inactive or inconclusive.

CC(C)(O)C=CC(=O)[C@](C)(O)[C@H]1[C@H](O)C[C@]2(C)[C@@H]3CC=C4[C@@H](C=C(O)C(=O)C4(C)C)[C@]3(C)C(=O)C[C@@]12C	ATXN2 expr inh 1.53µM (no result: KB-V1 cytotox, KB-3-1 cytotox, S2 tox, TGFb SMAD3 inh, HepG2 tox)
COc1ccc(OCC(=O)Nc2ccc(Cl)cc2C(=O)c2ccccc2)cc1	none
C[C@]12CC[C@@H]3[C@@H](CCC4=CC(=O)CC[C@@H]43)[C@@H]1CC[C@@H]2OC(=O)CCc1ccccc1	none (no result: KB-V1 cytotox, KB-3-1 cytotox, TGFb SMAD3 inh, HepG2 tox)
C[C@@H]1CN([C@H](C)CO)S(=O)(=O)c2ccc(C#Cc3cccc(F)c3)cc2O[C@@H]1CN(C)C(=O)CN1CCOCC1	ATXN2 expr inh inconclusive, S2 tox 20µM, TGFb SMAD3 inh inconclusive
c1ccc(CCN2CCCC2)cc1	none (no result: ATXN2 expr inh, S2 tox)
Cc1ccc(N2CCN(C(=O)c3cn(CC4CCCCC4)nn3)C(C)C2)cc1 (stereo unspecified)	KB-V1 cytotox inconclusive, TGFb SMAD3 inh inconclusive
C=C[C@]12CN(C)[C@H]3C1[C@@]1(C(=O)Nc4ccccc41)[C@H]1C[C@H]2[C@H]3CO1	none (no result: KB-V1 cytotox, ATXN2 expr inh, KB-3-1 cytotox, TGFb SMAD3 inh, HepG2 tox)
COc1ccccc1C=C1C(=O)NC(=S)NC1=O	none
CC[C@@H](O)C[C@H]1CCC[C@@]2(C[C@@H]3OC(=O)/C=C/[C@@](C)(O)[C@@H](O)[C@H](C)[C@@H](O)[C@H](OC4CCC(N(C)C)C(C)O4)[C@@H](O)[C@](C)(O)CCCCC/C=C/[C@@H]4CC(C)(C)O[C@@]4(O)C[C@H](O2)[C@H]3C)O1 (stereo partly specified)	KB-V1 cytotox 0.0731µM, ATXN2 expr inh inconclusive, KB-3-1 cytotox 0.164µM (no result: S2 tox)
Cc1cc(C)cc(N2C(=O)NC(=O)/C(=C\c3cccn3-c3ccccc3)C2=O)c1	KB-V1 cytotox 18.4µM, ATXN2 expr inh inconclusive, KB-3-1 cytotox inconclusive, S2 tox inconclusive, TGFb SMAD3 inh inconclusive
CCCC1CCCCN1 (stereo unspecified)	none (no result: KB-V1 cytotox, KB-3-1 cytotox, TGFb SMAD3 inh, HepG2 tox)
COc1cc(/C=N/Nc2ccc(S(N)(=O)=O)cc2)cc(OC)c1OC	none
CC(=O)OC(C)(C)/C=C/C(=O)C(C)(O)C1C(O)CC2(C)C3CC=C4C(CC(O)C(=O)C4(C)C)C3(C)C(=O)CC12C (stereo unspecified)	KB-V1 cytotox 0.461µM, ATXN2 expr inh inconclusive, KB-3-1 cytotox 0.164µM, TGFb SMAD3 inh inconclusive (no result: S2 tox)
Cc1cc(NC(=O)CCl)nn1C	KB-V1 cytotox 20.6µM, KB-3-1 cytotox 13µM
CN1C(=O)/C(=C/c2cccn2-c2ccc3ccccc3c2)C(=O)NC1=S	KB-V1 cytotox inconclusive, ATXN2 expr inh inconclusive, KB-3-1 cytotox inconclusive, TGFb SMAD3 inh 15.8µM (no result: S2 tox)
CN(C)CCc1c[nH]c2cccc(O)c12	ATXN2 expr inh inconclusive (no result: KB-V1 cytotox, KB-3-1 cytotox, TGFb SMAD3 inh, HepG2 tox)
Cn1ccc(NC(=O)CCl)n1	S2 tox inconclusive
CC(=O)OC(C)(C)/C=C/C(=O)C(C)(O)C1[C@H](O)C[C@@]2(C)C3CC=C4C(CC[C@@H](O)C4(C)C)[C@]3(CO)C(=O)C[C@]12C (stereo partly specified)	KB-V1 cytotox 3.66µM, ATXN2 expr inh inconclusive, KB-3-1 cytotox inconclusive, S2 tox inconclusive, TGFb SMAD3 inh inconclusive
CC/C(=C(\c1ccc(O)cc1)c1ccc(OCCN(C)C)cc1)c1ccccc1	KB-V1 cytotox inconclusive, ATXN2 expr inh inconclusive, TGFb SMAD3 inh inconclusive (no result: S2 tox)
O=C1NC(=S)NC(=O)C1=Cc1cccn1-c1ccc(O)cc1	ATXN2 expr inh 23.8µM, KB-3-1 cytotox inconclusive, S2 tox 18.9µM, TGFb SMAD3 inh inconclusive

Compound activity: PubChem BioAssay, National Center for Advancing Translational Sciences (NCATS)
